The list is not random: actives were taken first. Their share in the collection is about 4.7%.
HSF1 activator – increases HSF-1 driven luciferase reporter signal | NIH3T3-HGL HSF-1 luciferase reporter, MG132, 8 h; 100% = twice DMSO control signal | activation, % at 9 µM | 300,000 tested, 1.7% active | AID 504408;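 active = mean replicate activation of at least 50% with a set share of replicates each reaching 50%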
HSF1 inh – HSF1 inhibition. NIH3T3-HGL HSE-luciferase, MG132-induced, luminescence 8 h; hits give low values. 300,000 tested, 0.77% active. activity change, negative = inhibition, % at 7.5 µM (by protocol). AID 2098;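 active = more than half of replicate wells show activity change below -50%, luminescence cut by over half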;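 also: luciferase reports HSF-1 transcriptional activity via heat shock element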
TWEAK Fn14 block – blocks TWEAK-Fn14 interaction in a reporter cell assay. TWEAK-stimulated Fn14 reporter cells, luciferase luminescence, 8 h. inhibition, % at 10 µM. 360,000 tested, 2% active. AID 1159606; in the data active = inhibition above about 50%
HSP90 refold inh – inhibitors of HSP90 luciferase refolding in rabbit reticulocyte lysate; luciferase refolding luminescence, 3 h; inhibition, % at 5.6 µM; 290,000 tested, 0.91% active;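 active = inhibition above the screen-wide mean plus 3 SD, computed separately per campaign, cut at about 16% in these data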;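 also: inhibitors lower the luminescence because luciferase stays unfolded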
TROY NFkB inh – blocks TROY-dependent signaling in reporter cells | Q293 LMP1-TROYcd NF-kB luciferase reporter, 4 h | 360,000 tested, 0.98% active | inhibition, % at 10 µM | AID 1347056;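 active = compounds whose plate-normalised and pattern-corrected inhibition of the luciferase reporter signal at the single screening dose is 50% or more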
LMP1 NFkB inh – Epstein-Barr LMP1 NF-kappaB reporter inhibition | LMP1-induced NF-kappaB luciferase reporter cells, luminescence | inhibition, % at 12.5 µM | 350,000 tested, 0.69% active; in the data active = inhibition above about 41%
Hits are given with their value; - = inactive; . = no result shown.

SMILES | HSF1 activator | HSF1 inh | TWEAK Fn14 block | HSP90 refold inh | TROY NFkB inh | LMP1 NFkB inh
Nc1cc2c(cc1Cl)-c1ccccc1C2 | . | . | - | . | - | -
CC(=O)C1=CCC(c2ccc(Cl)cc2)N(S(=O)(=O)c2ccc(C)cc2)C1 (stereo not given) | . | . | - | . | - | .
Cn1c(=O)cc(SCC(=O)N2CCOCC2)c2ccc(Cl)cc21 | 97.8 | - | - | - | - | -
C[C@H](NC(=O)OC(C)(C)C)c1nnc(SCC(=O)Nc2cccc(Cl)c2)o1 | - | - | - | - | - | -
Cn1c(=O)c2c(nc(Sc3ncnn3CC(=O)N3CCOCC3)n2C)n(C)c1=O | - | -88 | - | - | - | -
C[C@@H]1CN([C@@H](C)CO)C(=O)CCCn2nncc2CO[C@H]1CN(C)S(=O)(=O)c1ccccc1C#N | . | . | - | . | - | -
COc1ccc(CN2CCC2(C)C(=O)NCc2ccc3c(c2)OCO3)c2ccccc12 (stereo not given) | . | . | - | . | - | .
COc1cc(/C=C/c2noc(-c3ccccc3O)n2)cc(OC)c1OC | - | - | - | - | - | -
CN1c2ccccc2C(C)(C)C12C=Nc1c(ccc3ccccc13)O2 (stereo not given) | - | - | 71.4 | - | 70.5 | -
O=C(OCCN1CCCCC1)c1ccccc1Cl | - | - | - | - | - | -
CCOc1ccc(CCNC(=O)Cn2ncn3nc(-c4ccc(OC)cc4)cc3c2=O)cc1 | - | - | - | - | - | -
Cc1cc(NC(=O)CSc2nc3c(cc2C#N)CCC3)no1 | 84.2 | - | - | - | - | -
N#CC(=C1CCCC1)c1nc(-c2ccccc2)cs1 | 85.6 | - | - | - | - | -
O=C(c1cccc(S(=O)(=O)N2CCOCC2)c1)N1CCN(c2ncccn2)CC1 | . | . | - | . | - | -
COc1cccc(CNc2nc(-c3cccnc3)nc3ccccc23)c1 | 69 | - | - | - | - | -
CCc1nnc(NC(=O)CCC(=O)N2CCN(C3c4ccccc4-c4ccccc43)CC2)s1 | - | - | 70 | - | 78 | -
CC1CC(C)CN(C(=O)CCS(=O)(=O)c2ccc3c(c2)NC(=O)CS3)C1 (stereo not given) | 85 | - | - | - | - | -
COc1ccc(-c2cc(C(F)(F)F)nc(N)n2)cc1 | - | - | - | - | - | -
COc1ccc(NC(=O)c2nc[nH]c2C(=O)N(C)CCO)cc1 | . | . | - | . | - | -
CC(C)(C)/C(O)=C/c1nc2ccccc2[nH]c1=O | - | - | 75 | - | 82 | -
O=C1c2ccccc2C(c2nnnn2Cc2ccccc2)N1CCCN1CCOCC1 (stereo not given) | . | . | - | . | - | .
O=S1(=O)CCN(c2ccccc2CC(c2c[nH]c3ccccc23)c2c[nH]c3ccccc23)CC1 | . | . | 63 | . | - | -
CCCCN(C)c1c(C)nc2ccc(C(=O)N3CCN(C(C)=O)CC3)cn12 | . | . | - | . | - | .
O=C1CC(c2ccc(O)c(O)c2)Oc2cc(O)cc(O)c21 (stereo not given) | - | - | - | . | - | -
COc1cc(CN2C[C@@H](CO)O[C@@H](n3cnc4c(N5CCOCC5)ncnc43)C2)cc(OC)c1OC | . | . | - | . | - | .
SMILES | HSF1 activator | HSF1 inh | TWEAK Fn14 block | HSP90 refold inh | TROY NFkB inh | LMP1 NFkB inh
COC(=O)c1nn(-c2cccc(C(F)(F)F)c2)c(=O)cc1Sc1ccccn1 | - | -52.0 | - | - | - | -
O=[N+]([O-])c1ccc(NC(=S)NCCc2ccccc2)cc1 | - | - | - | - | - | -
CCc1ccc(C2=NNC(=Nc3cccc(S(=O)(=O)N(C)C)c3)SC2)cc1 | - | -76.5 | 71.5 | - | - | -
O=C(CCCCl)Nc1nc(-c2ccc3c(c2)OCCO3)cs1 | - | - | 51.3 | - | - | -
COc1ccc(-c2csc(C(O)c3ccc(F)cc3)n2)cn1 (stereo not given) | . | . | - | . | - | .
c1ccc(-c2ccc(-n3ccnc3)cc2)cc1 | 72 | - | - | - | - | -
N#C/C(=C\c1ccc(OCc2ccc(F)cc2)cc1)C(=O)Nc1cccc(C(=O)O)c1 | - | - | - | - | - | -
C[C@H]1CN([C@@H](C)CO)C(=O)CCCn2nncc2CO[C@H]1CN(C)S(=O)(=O)c1ccc(F)cc1 | . | . | - | . | - | -

Bioassay records deposited in PubChem BioAssay by several laboratories.
